Inconclusive results are not listed. The source made the active and inactive calls. The calls were made as follows, unless noted: active = hit-call score of the fitted dose curve at least 0.9, where 1 is the maximum; inactive = score below 0.9.

The values below come from PubChem BioAssay (EPA / NIEHS).

Assay [1] can be described thus: CCTE_Shafer_MEA_dev_firing_rate_mean: CCTE's Neural Network Formation Assay for Mean Firing Rate, Shafer Lab (AID 2284031). The procedure, abridged:
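Steps: seed rat cortical cells (1.5 x 10^5/well) with laminin on PEI-coated MEA; dose day 0; record DIV 5/7/9/12, full media and compound exchange after DIV 5 and 9 recordings; compute well-mean firing rate AUC.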

A short description of assay [2]: CCTE_Shafer_MEA_dev_per_burst_spike_percent: CCTE's Neural Network Formation Assay for Percent of Spikes in a Burst, Shafer Lab (AID 2284032). The procedure, abridged: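 Value is trapezoidal AUC over recordings on days 5, 7, 9 and 12 of the well-mean fraction of spikes falling in single-electrode bursts; rat cortical cultures exposed continuously from plating, treatment renewed DIV 5 and 9, fitted downward against DMSO.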

The nature of assay [3]: CCTE_Shafer_MEA_dev_active_electrodes_number: CCTE's Neural Network Formation Assay for Number of Active Electrodes, Shafer Lab (AID 2284040; active = hit-call score of the fitted dose curve at least 0.9, where 1 is the maximum). The essentials: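 Counts electrodes per well firing at least 5 spikes/min, recorded on days 5, 7, 9 and 12 in rat cortical cultures dosed continuously from plating (treatment refreshed DIV 5, 9). Value is the area under the curve over recordings, fitted downward relative to DMSO.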

Assay [4] can be described thus: CCTE_Shafer_MEA_dev_burst_rate: CCTE's Neural Network Formation Assay for Burst Rate, Shafer Lab (AID 2284042). The essentials:
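Developmental network assay measuring how 12-day exposure of rat cortical neuron cultures alters bursting on extracellular MEA recordings. Values are AUC of well-mean burst rate across four recording days, relative to DMSO vehicle.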

Assay [5] can be described thus: CCTE_Shafer_MEA_dev_bursting_electrodes_number: CCTE's Neural Network Formation Assay for Number of Bursting Electrodes, Shafer Lab (AID 2284043; active = hit-call score of the fitted dose curve at least 0.9, where 1 is the maximum). The essentials:
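Counted: electrodes with burst rate ≥1 per 2 min in each well. Cells: primary rat cortex, 1.5 x 10^5/well, on 16-electrode MEA wells. Exposure: DIV 0–12, compound renewed DIV 5 and 9. Recording days 5, 7, 9, 12; AUC vs DMSO baseline.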

The nature of assay [6]: CCTE_Shafer_MEA_dev_per_burst_interspike_interval: CCTE's Neural Network Formation Assay for Burst Interspike Interval, Shafer Lab (AID 2284044). The procedure, abridged: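 Primary rat cortical neurons on 48-well MEA plates, exposed from day 0 through day 12, treatment renewed at DIV 5 and 9. Within-burst interspike interval recorded days 5, 7, 9, 12, well-averaged, summarised as AUC; negative fit versus DMSO.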

Assay [7] is described as follows: CCTE_Shafer_MEA_dev_burst_duration_mean: CCTE's Neural Network Formation Assay for Mean Burst Duration, Shafer Lab (AID 2284045). The procedure, abridged: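 Network-formation assay in primary rat cortical neurons; treatment spans twelve days of development. Mean burst duration per well is integrated by trapezoidal AUC and fitted in the loss-of-signal direction against DMSO baseline.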

Assay [8] in a line: CCTE_Shafer_MEA_dev_interburst_interval_mean: CCTE's Neural Network Formation Assay for Mean Interburst Interval, Shafer Lab (AID 2284046).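 Also: well-mean interburst interval of bursting electrodes as AUC over four recording days; curve fitted for decrease in interburst interval relative to DMSO.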 The essentials:
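Network formation assay in primary rat cortical cultures, exposed from DIV 0 to 12. Mean interburst interval per well, integrated as AUC over four recordings.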

Assay [9] in a line: CCTE_Shafer_MEA_dev_inter_network_spike_interval_mean: CCTE's Neural Network Formation Assay for Mean Inter-network Spike Interval, Shafer Lab (AID 2284047). The procedure, abridged:
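Compound was given at plating to primary rat cortical neurons and renewed with full medium changes on DIV 5 and 9. Extracellular activity was recorded on days 5, 7, 9, 12; AUC values were fitted for loss relative to DMSO control.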

Assay [10] can be described thus: CCTE_Shafer_MEA_dev_network_spike_number: CCTE's Neural Network Formation Assay for Number of Network Spikes, Shafer Lab (AID 2284048).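 Also: synchronized bursts across electrodes counted on days 5 7 9 12 and integrated as AUC.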 The procedure, abridged:
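Extracellular recordings from 16-electrode wells track network formation in rat cortical cultures under continuous treatment from plating. The endpoint is network spike number, expressed as AUC across DIV 5–12 relative to DMSO vehicle.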

Assay [11] is described as follows: CCTE_Shafer_MEA_dev_network_spike_peak: CCTE's Neural Network Formation Assay for Mean Number of Electrodes in Network Spike, Shafer Lab (AID 2284049). The essentials:
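Continuous 12-day exposure of rat cortical cultures, starting at plating, on MEA plates. Endpoint: electrodes participating in network-spike peaks, AUC across DIV 5–12, DMSO as negative control.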

A short description of assay [12]: CCTE_Shafer_MEA_dev_spike_duration_mean: CCTE's Neural Network Formation Assay for Mean Spike Duration, Shafer Lab (AID 2284051).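 Also: mean network spike duration pooled as area under curve over DIV 5 to 12 recordings.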 The essentials:
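With DMSO as baseline, loss of mean network spike duration was scored from extracellular recordings of rat cortical neurons on MEA plates. Exposure spanned plating to DIV 12; the four recording days were collapsed into one AUC value.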

Assay [13] is described as follows: CCTE_Shafer_MEA_dev_network_spike_duration_std: CCTE's Neural Network Formation Assay for Standard Deviation of Network Spike Duration, Shafer Lab (AID 2284052).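 Also: area under curve of spike duration SD across recording days 5 to 12; hits are decreases in network spike duration SD versus DMSO vehicle.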 The procedure, abridged: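 Developing networks of rat cortical neurons were exposed over twelve days in vitro on 48-well MEA plates. Trapezoidal AUC of recordings (DIV 5–12) was analysed for signal loss relative to DMSO vehicle.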

Assay [14] in a line: CCTE_Shafer_MEA_dev_per_network_spike_spike_number_mean: CCTE's Neural Network Formation Assay for Mean Number of Spikes in a Network Spike, Shafer Lab (AID 2284053). The essentials:
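First, rat cortical cells (1.5 x 10^5/well) were seeded onto MEA wells; second, dosing began at plating and was refreshed on DIV 5 and 9; finally, network-spike spike counts across DIV 5–12 were summarized as AUC.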

Assay [15] in a line: CCTE_Shafer_MEA_dev_per_network_spike_spike_percent: CCTE's Neural Network Formation Assay for Percent of Spikes in a Network Spike, Shafer Lab (AID 2284054). The procedure, abridged: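 Developing networks of rat cortical neurons are dosed at day 0 and recorded extracellularly four times up to day 12. The endpoint is the area under the curve of percent spikes in network spikes, fitted in the negative direction relative to DMSO.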

Assay [16] in a line: CCTE_Shafer_MEA_dev_LDH: CCTE's Lactate Dehydrogenase Assay for Cytotoxicity in the Neural Network Formation Assay, Shafer Lab (AID 2284068; active = hit-call score of the fitted dose curve at least 0.9, where 1 is the maximum;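 also: exposure for twelve days from plating with re-dosing on DIV 5 and 9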). The essentials:
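Developing rat cortical networks on MEA plates are exposed to compound for 12 days from plating. LDH activity is measured spectrophotometrically, with DMSO as baseline.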

Assay [17] can be described thus: CCTE_Shafer_MEA_dev_correlation_coefficient_mean: CCTE's Neural Network Formation Assay for Mean Correlation Coefficient, Shafer Lab (AID 2284093). The essentials: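 Extracellular firing from rat cortical networks on 48-well MEAs, DMSO-referenced, negative fitting direction. Compound present from plating to DIV12; mean pairwise correlation per well integrated over DIV5–12 recordings by trapezoidal AUC.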

The nature of assay [18]: UKN2_HCS_IMR90_neural_migration: University of Konstanz (UKN) Leist Lab Neural Crest Cell Migration Assay in human induced IMR90 Pluripotent Stem Cells (UKN2) (AID 2284204). The note with it: actives raise or lower the signal. The essentials: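 Using a 96-well stopper format with PLO/laminin/fibronectin coating, neural crest cells from iPSC migrate in cytokine-supplemented N2-S medium; after 24 h, chemicals are applied for a further 24 h, then cells are imaged after dye staining.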

The nature of assay [19]: IUF_NPC1b_proliferation_BrdU_72hr: Leibniz Research Institute for Environmental Medicine (IUF) 72-hour Neural Progenitor Cell Bromodeoxyuridine (BrdU) Proliferation Assay (NPC1b) (AID 2284207). The essentials:
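Neural progenitor spheres of human fetal origin are treated for three days; BrdU added for the last 16 h is quantified by luminescence ELISA, with DMSO as baseline and EGF/FGF omission as positive control.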

Assay [20] can be described thus: IUF_NPC1a_proliferation_area_72hr: Leibniz Research Institute for Environmental Medicine (IUF) 72-hour Neural Progenitor Cell Proliferation Area Assay (NPC1a) (AID 2284208). The procedure, abridged: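 Single 0.25–0.35 mm human fetal neural progenitor spheres in proliferation medium with EGF and FGF, exposed 72 h from plating without renewal at 37C, pH 7.2-7.6. Sphere area growth measured by automated phase-contrast imaging, relative to DMSO.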

Assay [21] can be described thus: IUF_NPC1_viability_72hr: Viability Assessment at 72 hours in the Leibniz Research Institute for Environmental Medicine (IUF) Neural Progenitor Cell Proliferation Assay (NPC1) (AID 2284209). The essentials: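 Spheres of primary human neural progenitors were plated singly in proliferation medium and treated for 72 h. Mitochondrial reduction of resazurin was then measured by fluorescence and analysed against DMSO controls.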

Assay [22] in a line: CCTE_Mundy_HCI_Cortical_Synap_Neur_Matur_NeuriteSpotCountPerNeuriteLength: CCTE's Synaptogenesis and Neurite Maturation Assay in rat cortical cells for Neurite Spot Count per Neurite Length, Mundy Lab (AID 2284210). The procedure, abridged:
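Neurite-associated synapse density (synaptophysin puncta per unit neurite length) is measured by fluorescence high-content imaging in rat cortical cultures treated from DIV 7 and fixed at DIV 12, with DMSO as negative control.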

A short description of assay [23]: CCTE_Mundy_HCI_Cortical_Synap_Neur_Matur_BPCount: CCTE's Synaptogenesis and Neurite Maturation Assay in rat cortical cells for Branch Point Count, Mundy Lab (AID 2284211). The essentials: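 HCI read-out of branch points from MAP2/synaptophysin/Hoechst immunofluorescence; rat cortical cultures, AraC DIV 5, dosing DIV 7, fixed DIV 12; fit in positive direction vs DMSO baseline.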

For `C[C@@H]1CC[C@@H](C(C)(C)O)[C@H](O)C1`, the result in assay [1], in [2], in assay [3], in assay [4], in assay [5] and in [6] was inactive. Moreover, the result in [7], in [8], in assay [9], in [10], in assay [11] and in assay [12] was inactive. The result in [13], in [14], in [15], in assay [16], in assay [17] and in assay [18] was inactive. Also, the outcome in assay [20], in assay [21], in [22] and in [23] was inactive. In addition, the AC50 in assay [19] was 8.23 µM (active).

As a reminder, the AC50 is the midpoint of the concentration-response curve, whichever way the signal moves.
